Assay outcomes from PubChem BioAssay.
This is a sample that favours compounds with a hit; in the whole collection about 3.9% have one here.
ATXN viability = viability counter-screen for ATXN expression inhibitors; S2 cells (HEK-293 line with an ATXN2-luciferase reporter) viability, CellTiter-Fluor protease fluorescence, 24 h; Potency, µM (titrated, usually from 56.7 µM), hits mostly cytotoxic; 0.49% of 400,000 active; also: nearly all actives have a fitted effect of over 40% in size
HepG2 tox = counter-screen for TGF-b inhibitors: cytotoxicity in HepG2 cells. HepG2 CAGA-GFP viability, ATP luminescence, 18 h. AID 588856. 0.76% of 410,000 active. Potency, µM (top dose mostly 46.1 µM), for the others: at the top dose activity change, negative = cytotoxicity, most hits filed as cytotoxic
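HepG2 CAGA-GFP cells (1000/well, DMEM with 1% FBS) received compound, then TGF-beta at 500 pg/mL final, and were incubated 18 hours at 37 degrees C. Viability was read by CellTiter-Glo luminescence. Media-only wells were set as complete cell-killing and DMSO as no toxicity.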
TGFb inhibitor = TGF-b pathway inhibition. HepG2 CAGA-GFP TGF-b/SMAD3 reporter, GFP fluorescence, 18 h; TGF-beta stimulated, 500 pg/mL final. AID 588855. Potency, µM (highest dose often 46.1 µM), for the others: at the highest dose activity, negative = inhibition, most hits filed as inhibitors. 1.2% of 410,000 active; also: % is scaled to controls: 0 for no effect and ±100 for the full control effect; nearly all actives have a fitted effect of over 65% in size
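Smad-responsive CAGA-GFP expression was quantified in HEPG2 cells exposed to compounds and 500 pg/mL final TGF-beta for 18 h at 37 degrees C; unstimulated wells defined full inhibition.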
HT1080-NT tox = kills 2HG-producing HT-1080-NT fibrosarcoma cells; Potency, µM (top dose mostly 46.1 µM), without a hit: at the top dose activity, negative = less viability, most hits filed as cytotoxic; HT-1080-NT fibrosarcoma viability, CellTiter-Glo ATP luminescence, 48 h; 1.6% of 360,000 active;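 also: NT is the 2HG producing partner of a matched IDH1 knockdown line; 0% = DMSO-treated cells and -100% = media-only wells without cells; nearly all actives have a fitted effect of over 55% in size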
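Compounds were tested in concentration-response format on HT-1080-NT cells for 48 hours at 37 degrees C. Cell viability came from CellTiter-Glo luminescence; curves were classified by r2, response magnitude and activity.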
ATXN2 expr inh = inhibitors of ATXN2 expression; HEK-293 ATXN2-luciferase reporter, luminescence, 24 h; Potency, µM (series often up to 57 µM), without a hit: at the highest dose activity change, negative = inhibition, actives largely listed as inhibitors; 0.72% of 360,000 active; AID 1745845; also: % is scaled to controls: 0 for no effect and ±100 for the full control effect; nearly all actives have a fitted effect of over 55% in size
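ATXN2-luciferase reporter cells (luciferase flanked by upstream and downstream ATXN2 gene portions) were treated 24 h at 37 °C with compounds at up to 57 uM. SteadyGlo luminescence gave expression; GF-AFC fluorescence gave viability.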
HT1080 IDH1KD tx = HT-1080 IDH1 knockdown cell toxicity (counter line); HT-1080 IDH1 knockdown viability, ATP luminescence, 48 h; Potency, µM (series often up to 46.1 µM), for inactives: at the top dose activity, negative = toxicity, usual class: cytotoxic; 2% of 360,000 active; AID 686971;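 also: 0% = DMSO wells and -100% = cell-free medium wells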
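HT-1080-IDH1KD cells (IDH1 knocked down), 750/well in RPMI with 5% FBS, treated with compound 48 h at 37 degrees C. Viability by CellTiter-Glo luminescence, normalised to DMSO and no-cell wells; concentration-response curves classed.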
An asterisk follows results filed as active; i = inactive; ? = inconclusive; · = no result shown. Calls follow the shape of the dose curve; as a rule, active = well fitted curve in the direction sought with a large enough effect; inconclusive = small, poorly fitted or top-dose-only effect, or another doubt; inactive = no such curve, though single readings can be large; an effect the other way counts as inactive or inconclusive. Potency is read from the fitted curve at half-maximal effect.

SMILES	ATXN viability	HepG2 tox	TGFb inhibitor	HT1080-NT tox	ATXN2 expr inh	HT1080 IDH1KD tx
COc1ccc2nc(C)cc(NCc3ccc(F)cc3)c2c1	i	-35%	5%	?	?	16µM*
CC1=CC(=O)C(C(C)C)=C/C1=C(\c1cc(C(C)C)c(OP(=O)(O)O)cc1C)c1ccccc1C(=O)O	i	-4%	?	?	-9%	23µM*
COc1ccc(-c2coc3c(C(=O)NCc4ccc(OC)c(OC)c4)cccc23)c(C)c1	?	-7%	-13%	?	?	4.1µM*
CC(=O)Nc1ccccc1-c1nc(CNC(=O)c2ccc(-n3cccn3)cc2)c(C)o1	i	·	·	·	·	·
CSc1ncccc1C(=O)NCCN1Cc2ccccc2OC(c2ccccc2F)C1 (stereo unspecified)	i	·	·	·	·	·
C=CCN=C1NN=C(c2cc(C)n(CCOC)c2C)CS1	i	-5%	-4%	9%	-23%	8%
CCc1nc2cc(C(=O)N(C)CC3COCCO3)cc(NC(=O)c3ccccc3OC)c2n1C (stereo unspecified)	i	·	·	·	·	·
COC(=O)c1ccc(C2C(C#N)=C(N)Oc3cc(N)ccc32)cc1 (stereo unspecified)	i	-16%	-12%	-18%	0%	-10%
Cc1cccc(-c2nc(CN3CCCC(C(=O)NCCc4ccc(Cl)cc4)C3)c(C)o2)c1 (stereo unspecified)	?	-21%	-23%	·	?	·
COc1ccc(N(CC(=O)Nc2cc(C)ccc2C)S(=O)(=O)c2c(C)noc2C)cc1	i	1%	-18%	-6%	-10%	-26%
CC(=O)Nc1cccc(-c2ccnc3c2CC(C(=O)Nc2ccc4c(c2)OCO4)O3)c1 (stereo unspecified)	?	-8%	-6%	?	-19%	2.3µM*
O=C(CSc1nc(-c2cccs2)nc2cc(=O)[nH]n12)Nc1ccccc1	i	-8%	-38%	·	2%	·
O=C(Nc1cccc(Cl)c1)c1c(NC(=O)C(F)(F)F)sc2c1CCCC2	?	11µM*	?	·	-45%	·
CCCOc1ccc(C(=O)Nc2cccc(NC(=O)c3ccc(Cl)cc3Cl)c2)cc1	?	11µM*	?	·	-14%	·
O=C(NCC(c1cccs1)N1CCOCC1)c1cc(F)cc(F)c1 (stereo unspecified)	i	-8%	-2%	7.3µM*	·	5.8µM*
CCCCNc1c(-c2ccc(OC)c(Sc3ccc(OC)cc3)c2)nc2cnccn12	·	-24%	?	29µM*	?	?
c1ccc(-c2cc(NCCN3CCCCC3)c3ccccc3n2)cc1	·	-35%	?	21µM*	28µM*	21µM*
Cc1ccc(-c2csc3ncnc(N4CCc5ccccc5C4)c23)cc1	i	25%	-2%	-9%	-6%	-25%
COc1ccc(CC(N)c2csc(Nc3cc(Oc4ccccc4)ncn3)n2)cc1 (stereo unspecified)	?	18µM*	?	-23%	?	?
O=C(Nc1ccc(N2CCCC2)c(Cl)c1)c1cccnc1	?	-4%	6%	5%	45%	9%
O=c1cc(-c2ccccc2)[nH]c2cc(Cl)ccc12	?	-12%	-28%	0.52µM*	-1%	0.58µM*
COc1ccc(S(=O)(=O)Nc2cc3c4c(oc3c3ccccc23)CCCC4=O)cc1	?	-8%	?	?	-30%	3.7µM*
Cc1nc2ccccn2c(=O)c1NC(=O)c1ccc(C(F)(F)F)cc1	·	-4%	1%	·	·	·
COc1ccc2ccccc2c1/C=N/NC(=O)c1nnn(-c2nonc2N)c1C(C)C	i	-10%	?	-18%	-16%	?
Cc1oc(-c2ccc(Cl)cc2)nc1CS(=O)CC(=O)NCCN1CCCCCC1 (stereo unspecified)	i	-51%	?	-6%	·	-7%
Cc1ccc(S(=O)(=O)N2CCC(=O)N(CCOCc3ccc(C(F)(F)F)cc3)CC2)cc1	?	-23%	11µM*	-4%	?	-8%
